High-throughput results deposited in PubChem by The Scripps Research Institute Molecular Screening Center.
CHO-K1 Ca ag: counter-screen for M1 agonists: effect in parental CHO-K1 cells. Fluo-8 calcium fluorescence; scaled to maximal ATP response, vehicle zero. activation, % at 3 µM. 360,000 compounds, 0.48% hits. AID 602248; in the data active = activation above about 15%;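 also: untransfected CHO-K1 host cells lacking M1 receptor as counterscreen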
M1 ag: activates human CHRM1 receptor | P11229 | CHO-K1 hM1, Fluo-8 calcium fluorescence, agonist mode; 0% DMSO, 100% acetylcholine EC100 | AID 588814 | 360,000 compounds, 0.33% hits | activation, % at 3 µM;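 active = activation above the run's mean compound activation plus 3 SD, cut at about 16% in these data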;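 also: peak over basal fluorescence ratio within a 140 s kinetic read after compound addition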
Target sequence (P11229 whole entry, looked up): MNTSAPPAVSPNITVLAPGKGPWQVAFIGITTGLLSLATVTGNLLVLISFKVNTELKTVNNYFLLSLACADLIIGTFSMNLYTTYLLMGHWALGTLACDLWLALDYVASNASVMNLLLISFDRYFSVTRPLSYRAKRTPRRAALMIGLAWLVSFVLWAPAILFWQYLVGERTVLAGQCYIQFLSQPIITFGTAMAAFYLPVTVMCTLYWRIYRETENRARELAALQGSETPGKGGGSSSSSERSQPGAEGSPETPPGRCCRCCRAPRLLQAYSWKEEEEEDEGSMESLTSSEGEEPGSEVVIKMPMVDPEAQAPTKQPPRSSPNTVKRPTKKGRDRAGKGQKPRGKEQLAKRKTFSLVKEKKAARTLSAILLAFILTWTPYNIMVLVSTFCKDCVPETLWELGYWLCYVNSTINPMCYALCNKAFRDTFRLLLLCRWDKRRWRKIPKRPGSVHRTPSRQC
CHRM1 PAM: potentiates human M1 receptor response to acetylcholine. P11229. activation, % at 3 µM. 360,000 compounds, 0.088% hits. CHO-K1 hM1, Fluo-8 calcium fluorescence, ACh EC20; 0% = ACh EC20, 100% = maximal ACh. AID 588819; in the data active = activation above about 19%, passing the limit was not always enough
M1 PAM parental: M1 PAM counterscreen hit in parental CHO-K1 cells | ATP EC20, Fluo-8 calcium fluorescence; 0% at ATP EC20, 100% at ATP max | activation, % at 3 µM | 360,000 compounds, 0.02% hits | AID 602247;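 active = activation above the run cutoff, the mean activation of all test compounds plus 3 SD, cut at about 40% in these data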;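 also: peak over basal fluorescence ratio in a 140 s read after ATP addition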
CHO-K1 Ca antag: M1 antagonist counterscreen hit in parental CHO-K1 cells. 360,000 compounds, 0.6% hits. AID 602250. ATP-induced calcium, Fluo-8 fluorescence. inhibition, % at 3 µM;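 active = inhibition above a per-plate cutoff, the plate's mean sample inhibition plus 3 SD, cut at about 24% in these data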
M1 antag: blocks human M1 muscarinic receptor. 360,000 compounds, 1.3% hits. P11229. AID 588852. inhibition, % at 3 µM. CHO-K1 hM1, Fluo-8 calcium fluorescence, ACh EC80 antagonist;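 active = percent inhibition above its own plate's cutoff, namely the mean of that plate's compound wells plus 3 SD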;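 also: peak over basal fluorescence ratio during 140 s after agonist addition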
Hits are given with their value; - = inactive; . = no result given. Sampled rows, rich in hits. Any-hit rate of the full collection: about 2.3%.

SMILES	CHO-K1 Ca ag	M1 ag	CHRM1 PAM	M1 PAM parental	CHO-K1 Ca antag	M1 antag
COc1ccc(OCCCC(=O)OCC(=O)N2CCN(S(=O)(=O)c3ccc(C)cc3C)CC2)cc1	-	-	-	-	-	-
COc1cc(/C=C/C(=O)OC(C)C(=O)Nc2c(C)n(C)n(-c3ccccc3)c2=O)ccc1O (centres undefined)	-	-	-	-	-	-
COc1ccc2c(c1)C=C(CN1CCN(C3CCCC3)C(CCO)C1)CO2 (centres undefined)	-	-	-	-	-	95
CCN1CCN(C(=O)c2ccccc2N(Cc2ccccc2)S(=O)(=O)c2ccc(C)cc2)CC1	-	27.6	-	-	-	-
COc1ccc(CNS(=O)(=O)CCNC(=O)c2ccc3c(c2)OCO3)cc1	-	-	-	-	24	-
OCC1CCCN(c2nc(CN3CCCCC3)nc3scc(-c4ccccc4)c23)C1 (centres undefined)	-	-	-	-	-	-
CC(C)n1c(=O)c2ccccc2n1Cc1cn(-c2ccc(Cl)cc2)nn1	-	-	-	-	-	-
COc1ccc(C2=NN(C(=O)CCC(=O)O)C(c3ccccc3F)C2)cc1 (centres undefined)	-	-	-	-	-	-
Cc1noc(C)c1C(=O)OCC(=O)NC1CC1	-	-	-	-	-	13.6
COc1cc(=O)n(C)c2cc(N(C)C)ccc12	-	-	20.0	-	-	-
C/C(=N\NS(=O)(=O)c1ccccc1)c1ccc2c(c1)OCCO2	-	-	-	-	-	-
Cc1ccc(O)c(Cn2nnc3ccccc32)c1	-	-	-	-	-	-
Cc1ccc(SCC(=O)OC(C)C(=O)NCc2ccccc2)cc1 (centres undefined)	-	-	-	-	-	-
O=C(CSc1ccc(S(=O)(=O)N2CCOCC2)cn1)Nc1ccc(F)c(F)c1	-	-	-	-	-	39
Cc1ccccc1-c1cnc2c(c1)C(=O)N([C@@H](C)CO)C[C@@H](C)[C@H](CN(C)Cc1ccccc1F)O2	-	-	-	-	-	-
NC(=O)c1ccsc1NC(=O)COC(=O)c1ccc(Cl)cc1	-	-	-	-	-	-
CCc1nc2ccc(C(=O)NCCOc3ccc(OC)cc3)cn2c1N(C)C(=O)Cc1ccccc1	-	-	-	-	-	-
CCCCCc1c(CC)ncn1CCc1ccccc1OC	-	.	.	-	-	.
CCN(CC)CCCNC(=O)CC1Oc2ccc(C)cc2NC1=O (centres undefined)	-	-	-	-	-	-
CC(C)CCNC(=O)CN(CC1CCCO1)C(=O)CCC(=O)Nc1nccs1 (centres undefined)	-	-	20	-	-	-
COc1ccc(CC(=O)NC(=S)Nc2cccc(CO)c2)cc1	-	29	-	-	-	-
CN(C)c1ccc(C=NNc2nc3c([nH]2)c(=O)n(C)c(=O)n3C)cc1	-	-	-	-	-	24
CC(C)(C)OC(=O)N1CCC(c2cc(=O)n3[nH]cc(C(=O)NC4CCCC4)c3n2)CC1	-	-	25.6	-	-	-
Cc1ccc(F)c(S(=O)(=O)NC(=O)C2(C)CCN2C(=O)Cc2ccc(-c3ccccc3)cc2)c1 (centres undefined)	-	-	-	-	-	-
CC(NCC(O)COc1ccc(Br)cc1)c1ccccc1 (centres undefined)	-	-	-	-	-	75
SMILES	CHO-K1 Ca ag	M1 ag	CHRM1 PAM	M1 PAM parental	CHO-K1 Ca antag	M1 antag
CCCCC[C@H](O)/C=C/[C@H]1CCC(=O)[C@@H]1CCCCCCC(=O)N1CCCCC1CO (some centres undefined)	15.8	-	-	-	53.5	-
O=C(O)c1cccc(-n2sc3ccccc3c2=O)c1	-	-	-	-	-	-
CC(CCc1ccccc1)NC(=O)c1cccs1 (centres undefined)	-	-	-	-	29	-
S=C(NCc1ccncc1)Nc1cc(Cl)cc(Cl)c1	-	-	-	-	27.3	-
O=C1O[C@@H](c2ccccc2)C[C@@H](O)C(=O)CCc2ccccc21	-	.	.	-	-	.
Cc1sc2ncnc(N3CCN(S(=O)(=O)c4ccc(C(C)(C)C)cc4)CC3)c2c1C	-	-	-	-	-	-
Cc1ccc2c(c1)CCCN2CC(=O)Nc1cccc(S(=O)(=O)N2CCCC2)c1	-	-	-	-	-	32.4
O=S(=O)(Nc1ncn[nH]1)c1ccc2ccccc2c1	-	-	-	-	-	-
CCN(CC(=O)Nc1ccc2c(c1)OCCO2)C(=O)CC(NC(C)=O)c1ccccc1 (centres undefined)	-	-	-	-	-	-
Cc1ccc2c(c1)/C(=N/OS(=O)(=O)c1ccccc1)CCS2	-	-	-	-	-	-
O=C(Nc1cccc(/C=C/c2ccccn2)c1)c1ccc(-n2cncn2)cc1	-	-	-	-	-	31
O=C(N/N=C/c1ccc([N+](=O)[O-])cc1)c1ccc(COc2ccccc2-c2ccccc2)cc1	-	-	-	-	-	-
COc1ccc(N(CC(=O)NCc2ccccc2)C(=O)Cn2nnc(-c3ccccc3F)n2)cc1OC	-	-	-	-	-	-
Nc1ccc(S(=O)(=O)c2cc(O)c3ccccc3c2O)cc1	-	-	-	-	-	-
O=[N+]([O-])c1ccc(N2CCN(Cc3ccccc3)CC2)s1	-	-	-	-	-	-
Cc1cccc(C)c1-n1nnnc1C(c1cc2ccccc2o1)N1CCN(C/C=C/c2ccccc2)CC1 (centres undefined)	-	-	-	-	-	56
Cc1ccc(CNC(=O)c2cc3c(=O)n(C)c4ccccc4c3n2C)o1	-	-	-	-	24	-
CCCC(=O)OCC(=O)Nc1ccc([N+](=O)[O-])cc1C#N	-	-	-	-	25.8	-
C=C(c1ccccc1O)n1ccnc1	-	-	-	-	-	-
N#C/C(=C\Nc1ccc2cn[nH]c2c1)c1nc(-c2ccccc2)cs1	-	-	-	-	-	-
COC(=O)c1ccc(-c2noc(CN3CCCCC3c3nccn3C)n2)cc1 (centres undefined)	-	-	-	-	-	35.3
Clc1cccc(Cl)c1CSc1nnc(-c2ccncc2)s1	-	59.9	-	-	-	43.3
COCCNC(=O)C1(C)CCCN(C(=O)c2ccccc2OC)C1 (centres undefined)	-	-	-	-	-	-
O=C(CN1CCCCC1)Nc1nnc(-c2ccc([N+](=O)[O-])cc2)s1	-	-	-	-	29	-
